# Results published in PMC5540273 (PLoS ONE, 2017).
# System: DAPK2
# Details: concentration: 1 μM, replicates: in singlicate; n = 1
# 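Also: KINOMEscan kinase panel screen.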
row,Structure (SMILES),%Inh [%]
1,CCc1ccc(-c2ccc3c(c2)-c2nn(C)cc2S(=O)(=O)N3C)cc1,0
2,Nc1n[nH]c2ncc(-c3ccccc3)cc12 [SB-517081],0
3,Cc1nc(N(C)[C@H]2CN(C(=O)CC#N)CC[C@H]2C)c2cc[nH]c2n1,13
4,COc1ccc(-c2coc3ccc(-c4nnc(SCc5cccc(C#N)c5)o4)cc23)cc1,0
5,CCC(=O)c1c(-c2ccccc2)c2cc(Cl)ccc2c(=O)n1Cc1cc(S(C)(=O)=O)n(CCC(C)(C)O)n1,3
6,COc1cc2ncn(-c3cc(OCc4ccncc4)c(C(N)=O)s3)c2cc1OC [GSK336313],0
7,Nc1nccc2scc(-c3ccc4c(c3)CCN4C(=O)Cc3ccccc3)c12 [GSK2576924],3
8,COC(=O)c1c(-c2ccccc2)c2cc(Br)ccc2c(=O)n1Cc1ccc(S(C)(=O)=O)cc1,11
9,CCCC(=O)Nc1n[nH]c2ncc(-c3cccc4ccccc34)cc12 [SB-642057],0
10,O=C1NC(=O)C(c2ccccc2)=C1Nc1cccc(O)c1 [SB-390534],0
11,Cc1nn2c(=O)cc(N3CCOCC3)nc2n1Cc1cccc(Cl)c1Cl [GSK2342769],21
12,C[C@@H]1CC[C@H](C(=O)NC2CCCCC2)CN1c1cc(-c2ccc3c(N)n[nH]c3c2)nc(N)n1 [GSK2291363],47
13,Nc1ncnc2c1ncn2-c1cccc2ccccc12 [SKF-97184],0
14,COc1cc2ncn(-c3cc(OCc4ccncc4Br)c(C(N)=O)s3)c2cc1OC [GW854278],18
15,COc1cc2ncn(-c3cc(OCCCc4ccccc4)c(C(N)=O)s3)c2cc1OC [GSK205189],26
16,O=C(Nc1n[nH]c2nc(-c3ccccc3)c(Cl)cc12)C1CC1 [SB-734909],0
17,COc1ccc(-c2cc3c(C)nc(N)nc3n([C@H]3CC[C@H](OCCO)CC3)c2=O)cn1,0
18,CCC(=O)c1c(-c2ccccc2)c2cc(Cl)ccc2c(=O)n1Cc1ccc(C(=O)O)cc1,0
19,Cc1nnc(-c2ccc(C)c(-c3ccc(C(=O)O)cc3)c2)o1 [GW608005],0

row,Structure (SMILES),%Inh [%]
1,Cc1ccccc1COc1cc(-n2cnc3cc(Cl)ccc32)sc1C(N)=O [GW813349],0
2,Cc1ccc(Oc2ccc(Nc3ncnc4cc[nH]c34)cc2C)cn1,0
3,CCCNC(=O)Nc1ccc(Oc2ncnc3ccn(C)c23)cc1,0
4,COc1cc(Nc2nccc(N3CCC(NC(=O)C4COc5ccccc5O4)C3)n2)cc(OC)c1OC (centres unmarked) [GSK1379761],20
5,COc1cc2ncn(-c3cc(OCc4ccc(S(C)(=O)=O)cc4)c(C(N)=O)s3)c2cc1OC [GW869979],0
6,COc1cc(Nc2ccnc3ccc(C(F)(F)F)cc23)cc(OC)c1OC [GW577382],4
7,O=C(Nc1n[nH]c2cc(-c3ccccc3F)ccc12)C1CC1 [SB-733371],0
8,COC(=O)c1c(-c2ccccc2)c2cc(C)ccc2c(=O)n1Cc1ccccc1,0
9,FC(F)(F)c1ccc(-c2ncn(CCCN3CCOCC3)c2-c2ccncc2)cc1 [SB-217780],5
10,Cl.NS(=O)(=O)c1cccc(Nc2cc(-c3ccc(F)cc3)n[nH]2)c1 [GW824645],0
11,COc1cccc(C2=C(N(C)c3ccccc3)C(=O)NC2=O)c1 [SB-334865],0
12,Cn1c(=O)c(F)c(Nc2ccc(I)cc2F)c2c(=O)n(OC[C@H](O)CO)cnc21,0
13,Fc1cccc(CSc2nnc(-c3ccc4c(c3)CCO4)o2)c1,0
14,Nc1ncnc2c1ncn2-c1cccc(F)c1 [SKF-97560],0
15,COc1cc(OC)cc(-c2cc3cnc(N)nc3nc2NC(=O)NC(C)(C)C)c1,0
16,CCc1nc(-c2cccc(C)c2)c(-c2ccncc2)s1,0
17,COc1ccc(Nc2nccc(N3CCC(NS(=O)(=O)c4ccc(NC(C)=O)cc4)C3)n2)cc1 (centres unmarked) [GSK1379729],0
18,COc1ccc(-n2cnc3c(N)ncnc32)cc1 [SKF-97236],1

# System: DAPK3
# Details: concentration: 1 μM, replicates: in singlicate; n = 1
row,Structure (SMILES),%Inh [%]
1,CCc1ccc(-c2ccc3c(c2)-c2nn(C)cc2S(=O)(=O)N3C)cc1,9
2,Nc1n[nH]c2ncc(-c3ccccc3)cc12 [SB-517081],29
3,Cc1nc(N(C)[C@H]2CN(C(=O)CC#N)CC[C@H]2C)c2cc[nH]c2n1,0
4,COc1ccc(-c2coc3ccc(-c4nnc(SCc5cccc(C#N)c5)o4)cc23)cc1,0
5,CCC(=O)c1c(-c2ccccc2)c2cc(Cl)ccc2c(=O)n1Cc1cc(S(C)(=O)=O)n(CCC(C)(C)O)n1,0
6,COc1cc2ncn(-c3cc(OCc4ccncc4)c(C(N)=O)s3)c2cc1OC [GSK336313],10
7,Nc1nccc2scc(-c3ccc4c(c3)CCN4C(=O)Cc3ccccc3)c12 [GSK2576924],21
8,COC(=O)c1c(-c2ccccc2)c2cc(Br)ccc2c(=O)n1Cc1ccc(S(C)(=O)=O)cc1,7
9,CCCC(=O)Nc1n[nH]c2ncc(-c3cccc4ccccc34)cc12 [SB-642057],24
10,O=C1NC(=O)C(c2ccccc2)=C1Nc1cccc(O)c1 [SB-390534],0
11,Cc1nn2c(=O)cc(N3CCOCC3)nc2n1Cc1cccc(Cl)c1Cl [GSK2342769],64
12,C[C@@H]1CC[C@H](C(=O)NC2CCCCC2)CN1c1cc(-c2ccc3c(N)n[nH]c3c2)nc(N)n1 [GSK2291363],35
13,Nc1ncnc2c1ncn2-c1cccc2ccccc12 [SKF-97184],0
14,COc1cc2ncn(-c3cc(OCc4ccncc4Br)c(C(N)=O)s3)c2cc1OC [GW854278],6
15,COc1cc2ncn(-c3cc(OCCCc4ccccc4)c(C(N)=O)s3)c2cc1OC [GSK205189],0
16,O=C(Nc1n[nH]c2nc(-c3ccccc3)c(Cl)cc12)C1CC1 [SB-734909],0
17,COc1ccc(-c2cc3c(C)nc(N)nc3n([C@H]3CC[C@H](OCCO)CC3)c2=O)cn1,0
18,CCC(=O)c1c(-c2ccccc2)c2cc(Cl)ccc2c(=O)n1Cc1ccc(C(=O)O)cc1,0
19,Cc1nnc(-c2ccc(C)c(-c3ccc(C(=O)O)cc3)c2)o1 [GW608005],0

row,Structure (SMILES),%Inh [%]
1,Cc1ccccc1COc1cc(-n2cnc3cc(Cl)ccc32)sc1C(N)=O [GW813349],0
2,Cc1ccc(Oc2ccc(Nc3ncnc4cc[nH]c34)cc2C)cn1,0
3,CCCNC(=O)Nc1ccc(Oc2ncnc3ccn(C)c23)cc1,0
4,COc1cc(Nc2nccc(N3CCC(NC(=O)C4COc5ccccc5O4)C3)n2)cc(OC)c1OC (centres unmarked) [GSK1379761],11
5,COc1cc2ncn(-c3cc(OCc4ccc(S(C)(=O)=O)cc4)c(C(N)=O)s3)c2cc1OC [GW869979],9
6,COc1cc(Nc2ccnc3ccc(C(F)(F)F)cc23)cc(OC)c1OC [GW577382],26
7,O=C(Nc1n[nH]c2cc(-c3ccccc3F)ccc12)C1CC1 [SB-733371],0
8,COC(=O)c1c(-c2ccccc2)c2cc(C)ccc2c(=O)n1Cc1ccccc1,0
9,FC(F)(F)c1ccc(-c2ncn(CCCN3CCOCC3)c2-c2ccncc2)cc1 [SB-217780],15
10,Cl.NS(=O)(=O)c1cccc(Nc2cc(-c3ccc(F)cc3)n[nH]2)c1 [GW824645],0
11,COc1cccc(C2=C(N(C)c3ccccc3)C(=O)NC2=O)c1 [SB-334865],14
12,Cn1c(=O)c(F)c(Nc2ccc(I)cc2F)c2c(=O)n(OC[C@H](O)CO)cnc21,13
13,Fc1cccc(CSc2nnc(-c3ccc4c(c3)CCO4)o2)c1,0
14,Nc1ncnc2c1ncn2-c1cccc(F)c1 [SKF-97560],8
15,COc1cc(OC)cc(-c2cc3cnc(N)nc3nc2NC(=O)NC(C)(C)C)c1,0
16,CCc1nc(-c2cccc(C)c2)c(-c2ccncc2)s1,9
17,COc1ccc(Nc2nccc(N3CCC(NS(=O)(=O)c4ccc(NC(C)=O)cc4)C3)n2)cc1 (centres unmarked) [GSK1379729],6
18,COc1ccc(-n2cnc3c(N)ncnc32)cc1 [SKF-97236],0
